Consider 16 molecules from the supplement of paper PMC8285479.

For this test, the system named is NCI-H1944. The test can be described thus: normalised cell viability (NPI; 0 = phenylarsine oxide control, 1 = DMSO control) (fraction of DMSO control); NCI-H1944 is a non-small cell lung cancer line; higher = more viable cells (less compound toxicity). The conditions noted are these: 6 days.
Where [1] appears, read: glucocorticoid arm: hydrocortisone 2.75 uM co-treatment, compound 1 µM.
Where [2] appears, read: glucocorticoid arm: hydrocortisone 2.75 uM co-treatment, compound 5 µM.
[3] abbreviates: glucocorticoid arm: hydrocortisone 2.75 uM pre-treated 2 days and continued, compound 1 µM.
Setting [4] is: glucocorticoid arm: hydrocortisone 2.75 uM pre-treated 2 days and continued, compound 5 µM.
The mark [5] stands for this setting: glucocorticoid arm: vehicle, compound 1 µM.
Setting [6] is: glucocorticoid arm: vehicle, compound 5 µM.

Counter-ions that a name gives are not always drawn. ± gives the standard deviation of the averaged measurements. Whole data set: some 1,900 compounds, median “normalised cell viability (NPI; 0 = phenylarsine oxide control, 1 = DMSO control)” near 1, cut for the lowest 2% near 0.039. Many of the other results were omitted from the sample, so the lowest values are more common in it than they were.
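Further: CTB read-out in 384-well plates, triplicate wells, NPI normalised per plate against 1 µM phenylarsine oxide (0) and 0.1% DMSO (1) controls.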

Regarding `CCc1cnn2c(NCc3ccc[n+]([O-])c3)cc(N3CCCC[C@H]3CCO)nc12`, the normalised cell viability is 0.0547 ± 0.0038 under setting [1]; 0.0409 ± 0.0039 under setting [2]; 0.144 ± 0.004 under setting [3]; 0.153 ± 0.0068 under setting [4]; 0.0139 ± 0.0022 under setting [5]; 0.00878 ± 0.0013 under setting [6].

As for `Oc1cc2c(cc1O)C(c1ccccc1)CNCC2` (racemic), the normalised cell viability came to 0.987 ± 0.014 under setting [1]; 0.982 ± 0.013 under setting [2]; 0.982 ± 0.023 under setting [3]; 0.972 ± 0.011 under setting [4]; 0.992 ± 0.0044 under setting [5]; 0.9913 ± 0.0021 under setting [6].

Turning to `OC(CN1CCC(Cc2ccc(F)cc2)CC1)c1ccc(Cl)cc1` (stereo unspecified) [Eliprodil], the normalised cell viability is, setting by setting: under setting [1], 0.9487 ± 0.0064; under setting [2], 0.9277 ± 0.0051; under setting [3], 0.9827 ± 0.0091; under setting [4], 0.971 ± 0.0076; under setting [5], 0.9973 ± 0.0046; under setting [6], 0.9967 ± 0.0058.

With `Cc1ccc(NC(=O)c2ccc(CN3CCN(C)CC3)cc2)cc1Nc1nccc(-c2cccnc2)n1`, the normalised cell viability under setting [1] was determined as 1.043 ± 0.0058; the normalised cell viability under setting [2] worked out at 1.1 ± 0.032; the normalised cell viability under setting [3] worked out at 1.04 ± 0.011; the normalised cell viability under setting [4] was 1.05 ± 0.01; the normalised cell viability under setting [5] worked out at 0.9957 ± 0.004; the normalised cell viability under setting [6] turned out to be 1 ± 0.014.

For `Nc1ccccc1NC(=O)c1ccc(CNC(=O)OCc2cccnc2)cc1` [Entinostat], the normalised cell viability amounted to 0.925 ± 0.019 under setting [1]; 0.0313 ± 0.0074 under setting [2]; 0.962 ± 0.013 under setting [3]; 0.0766 ± 0.011 under setting [4]; 0.348 ± 0.03 under setting [5]; 0.00136 ± 0.00059 under setting [6].

Regarding `Cc1ccc(NC(=O)c2ccc(CN3CCN(C)CC3)cc2)cc1Nc1nccc(-c2cccnc2)n1` [Imatinib Mesylate], the normalised cell viability by setting is: under setting [1], 1.05 ± 0.015; under setting [2], 1.14 ± 0.021; under setting [3], 1.05 ± 0.015; under setting [4], 1.1 ± 0.032; under setting [5], 1.01 ± 0.01; under setting [6], 1.03 ± 0.011.

Regarding `Nc1ccccc1NC(=O)c1ccc(CNC(=O)OCc2cccnc2)cc1` [Entinostat (MS-275)], the normalised cell viability worked out at 1.05 ± 0.015 under setting [1]; 0.184 ± 0.004 under setting [2]; 1.023 ± 0.0058 under setting [3]; 0.302 ± 0.018 under setting [4]; 0.866 ± 0.026 under setting [5]; 0.02 ± 0.0035 under setting [6].

Consider `Cc1cc(NC(=O)c2cccc(NC(=O)/C=C/CN(C)C)c2)ccc1Nc1nccc(-c2cccnc2)n1`, for which the normalised cell viability is, setting by setting: under setting [1], 0.989 ± 0.016; under setting [2], 0.943 ± 0.017; under setting [3], 1.007 ± 0.0058; under setting [4], 0.917 ± 0.026; under setting [5], 0.959 ± 0.011; under setting [6], 0.702 ± 0.033.

Consider `COc1ccc(C(=O)NCc2cccnc2)cc1C(=O)NCc1cccnc1` [Picotamide], for which the normalised cell viability reads like this: under setting [1], 0.989 ± 0.017; under setting [2], 0.992 ± 0.004; under setting [3], 0.867 ± 0.26; under setting [4], 1 ± 0.016; under setting [5], 1.007 ± 0.0058; under setting [6], 1.003 ± 0.0064.

Take `CC(=O)Nc1ccc(C(=O)Nc2ccccc2N)cc1`: the normalised cell viability was determined as 1.02 ± 0.011 under setting [1]; 1.063 ± 0.0058 under setting [2]; 1.033 ± 0.0058 under setting [3]; 1.06 ± 0.011 under setting [4]; 0.9833 ± 0.0057 under setting [5]; 0.906 ± 0.052 under setting [6].

Turning to `Cc1ccc(NC(=O)c2ccc(CN3CCN(C)CC3)cc2)cc1Nc1nccc(-c2cccnc2)n1` [Imatinib (Gleevec)], the normalised cell viability was found to be 1.05 ± 0.017 under setting [1]; 1.14 ± 0.015 under setting [2]; 1.037 ± 0.0058 under setting [3]; 1.1 ± 0.01 under setting [4]; 1.01 ± 0.015 under setting [5]; 1.033 ± 0.0058 under setting [6].

As to `CC(=O)Nc1ccc(C(=O)Nc2ccccc2N)cc1` [CI994 (Tacedinaline)], the normalised cell viability under setting [1] worked out at 0.9813 ± 0.0093; the normalised cell viability under setting [2] stood at 1.03 ± 0.029; the normalised cell viability under setting [3] was found to be 0.999 ± 0.012; the normalised cell viability under setting [4] came to 1.02 ± 0.02; the normalised cell viability under setting [5] is 0.9707 ± 0.0072; the normalised cell viability under setting [6] was 0.9157 ± 0.008.

Turning to `Nc1ccccc1NC(=O)c1ccc(CNc2nccc(-c3cccnc3)n2)cc1` [Mocetinostat (MGCD0103)], the normalised cell viability reads like this: under setting [1], 1.033 ± 0.0058; under setting [2], 0.00494 ± 0.0024; under setting [3], 1.02 ± 0.02; under setting [4], 0.0153 ± 0.0051; under setting [5], 0.585 ± 0.02; under setting [6], 0.00194 ± 0.00024.

As to `COc1cc2c(cc1OC)[C@@H](c1ccccc1)CN(C)CC2`, the normalised cell viability reads like this: under setting [1], 0.9913 ± 0.006; under setting [2], 1.023 ± 0.0058; under setting [3], 1.02 ± 0.011; under setting [4], 1.01 ± 0.019; under setting [5], 0.9883 ± 0.0015; under setting [6], 0.9863 ± 0.0055.

In the case of `Nc1nc(N)c(N=O)c(OCC2CCCCC2)n1`, the normalised cell viability is 1.02 ± 0.011 under setting [1]; 1.05 ± 0.017 under setting [2]; 1.037 ± 0.0058 under setting [3]; 1.023 ± 0.0058 under setting [4]; 1 under setting [5]; 0.978 ± 0.019 under setting [6].

For `Clc1ccc(C2(c3ccc(-c4cn[nH]c4)cc3)CCNCC2)cc1`, the normalised cell viability runs as follows: under setting [1], 0.968 ± 0.012; under setting [2], 0.9977 ± 0.0021; under setting [3], 0.975 ± 0.011; under setting [4], 1.006 ± 0.0075; under setting [5], 0.9947 ± 0.0051; under setting [6], 0.939 ± 0.015.
